Laboratory results from PubChem BioAssay (NCI).
This is part of a sample that, as a whole, favours compounds with a hit. Of some 83,000 tested, about 20% had one in any assay.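 Note: values are percent growth. 100 is the growth of untreated cells, values between 100 and 0 indicate rising inhibition; between -100 and 0 indicates cell death.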 Values without a mark were called inactive. Calls of active or inactive are those of the source. The calls were made as follows: active = growth percent below 10; inactive = the rest.

These molecules were tested on SN12C renal (assay: NCI-60 one-dose screen, 48 h (100 = growth as untreated, 0 = no growth, -100 = all killed)). Conditions: 10 µM.
For C=CCSC(CC)(CC)C(=O)NC, the growth was 101%.
Cc1c(Cl)cccc1NC(=O)CCCl showed a growth of 95.8%.
In the case of CC(=O)C1N=NCC1c1ccccc1 (centres undefined), the growth is reported as 88.7%.
Work on CCN(CC)CCOc1cccc2c1C(=O)c1cccc(OCCN(CC)CC)c1C2=O yielded a growth of 27.5%.
With CC(C)(C)OC(=O)CN1CCc2c(sc3ncnc(N/N=C/c4ccccc4Br)c23)C1 the growth was 73.3%.
N#CCc1csc(Cc2ccccc2)n1 gave a growth of 101%.
For Clc1ccc(C2=NN=C3C(Cc4ccccc4)=Nc4ccccc4N3C2)cc1, the growth was 83.2%.
For CCN(CC)CC(=O)N(CC)c1ccc(C)c(Cl)c1, the growth was 101%.
With COc1cc(-c2csc(NC(=O)Nc3ccc(Cl)c(C(F)(F)F)c3)n2)cc(OC)c1OC the growth was -11.3% (active).
